Data reported in PMC4336329 (PLoS ONE, 2015).
Hit rate of the full screen: of about 310,000 compounds, about 2,200 (0.71%) showed an effect of 50% or more. Effects have a minus sign here. The entries come from a sample that favours strong results as a whole.

What follows are compounds tested against human ether-à-go-go-related gene (hERG) potassium channel (human, UniProt Q12809) (assay: primary screen, population patch clamp on CHO cells stably expressing hERG; higher = less effect of the substance).
Chain of human ether-à-go-go-related gene (hERG) potassium channel (Q12809 whole entry, looked up): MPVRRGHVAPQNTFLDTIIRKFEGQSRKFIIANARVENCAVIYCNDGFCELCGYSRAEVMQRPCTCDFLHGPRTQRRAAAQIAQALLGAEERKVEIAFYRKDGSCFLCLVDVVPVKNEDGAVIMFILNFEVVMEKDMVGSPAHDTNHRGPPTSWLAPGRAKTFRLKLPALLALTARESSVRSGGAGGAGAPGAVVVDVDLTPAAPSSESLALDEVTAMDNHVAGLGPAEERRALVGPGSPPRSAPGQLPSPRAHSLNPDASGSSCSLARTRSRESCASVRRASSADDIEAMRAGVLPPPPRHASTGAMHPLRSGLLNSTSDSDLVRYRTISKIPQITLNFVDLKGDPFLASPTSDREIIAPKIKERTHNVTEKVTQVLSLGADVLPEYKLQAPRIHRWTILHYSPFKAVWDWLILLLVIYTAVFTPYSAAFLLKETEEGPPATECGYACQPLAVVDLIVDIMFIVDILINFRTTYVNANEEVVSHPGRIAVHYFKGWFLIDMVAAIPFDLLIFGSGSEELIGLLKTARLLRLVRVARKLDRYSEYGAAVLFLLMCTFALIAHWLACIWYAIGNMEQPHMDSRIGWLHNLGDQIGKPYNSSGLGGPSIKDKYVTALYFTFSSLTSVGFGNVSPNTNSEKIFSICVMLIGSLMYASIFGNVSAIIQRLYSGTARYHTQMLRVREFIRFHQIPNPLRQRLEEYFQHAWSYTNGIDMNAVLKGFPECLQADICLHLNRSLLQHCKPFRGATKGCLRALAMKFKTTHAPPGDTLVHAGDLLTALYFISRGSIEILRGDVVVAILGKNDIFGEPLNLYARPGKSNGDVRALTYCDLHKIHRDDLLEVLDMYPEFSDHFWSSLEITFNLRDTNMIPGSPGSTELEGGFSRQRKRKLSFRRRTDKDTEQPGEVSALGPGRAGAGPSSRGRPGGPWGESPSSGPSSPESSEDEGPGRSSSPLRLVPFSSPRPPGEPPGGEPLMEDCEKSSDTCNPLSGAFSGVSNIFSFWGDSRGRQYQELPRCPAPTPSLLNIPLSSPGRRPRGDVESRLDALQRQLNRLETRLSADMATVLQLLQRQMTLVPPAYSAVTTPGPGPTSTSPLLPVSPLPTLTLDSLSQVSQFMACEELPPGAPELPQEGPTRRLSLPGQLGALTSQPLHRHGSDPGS

Row | Structure (SMILES) | hERG current change (%, negative = inhibition) at 1uM
1 | CN1C(=O)C(=Cc2ccccc2OS(=O)(=O)c2ccccc2)C(=O)N(C)C1=O | 9.02%
2 | Cc1ccc(-c2cc(-c3ccccc3)cc(-c3ccccc3)[n+]2-c2ccccc2)cc1.[O-][Cl+3]([O-])([O-])[O-] | -80.4%
3 | COc1ccc(NC(=O)c2cccn(CC=C(C)C)c2=O)cc1 | 11.5%
4 | CCC(=O)Nc1ccc(N2CCN(C(=O)c3cccs3)CC2)cc1 | 3.02%
5 | O=C(NCCN1CCN(S(=O)(=O)c2ccccc2)CC1)C(=O)Nc1ccc(F)cc1 | 8.68%
6 | Cc1ccc(Nc2nc(N)nc(CN3CCN(C)CC3)n2)cc1 | 4.62%
7 | CC(CCN1CCC(n2nccc2NC(=O)c2ccccc2Cl)CC1)c1ccccc1 (centres unmarked) | -85.1%
8 | Cc1cc(C)c(CN2CCC(n3nccc3NC(=O)c3ccccc3Cl)CC2)cc1C | 1.2%
9 | CCC(=O)N(CCCN(C)C)c1nc(-c2cc(OC)ccc2OC)cs1.Cl | -8.76%
10 | COc1cc(C(=O)N2CCC(n3cnc4cc(F)ccc43)CC2)cc(OC)c1OC | -9.25%
11 | COc1ccc(C(=O)NC2CCCCCCC2)cc1OC | 9.08%
12 | Cc1cccc(C(=O)NCC2CCN(C(=O)c3cccc(C)c3)CC2)c1 | -2.21%
13 | Cc1oc(CN2CCOCC2)cc1C(=O)O | 7.66%
14 | Cc1ccccc1OCC(O)Cn1c(=N)n(Cc2ccccc2)c2ccccc21.Cl (centres unmarked) | -48.4%
15 | O=C(Nc1ccc2c(c1)OCCO2)C1CCN(C(=O)c2ccc(F)cc2)CC1 | 5.7%
16 | Brc1ccc2c(c1)OCCOCCOCCOCCOCCO2 | -78.6%
17 | O=C(CSc1ncccn1)N1CCN(C(c2ccccc2)c2ccccc2)CC1 | 4.43%
18 | Br.CCn1c2c(c(=N)c3c1CCC3)CCC2 | 6.51%
19 | N#Cc1ccc(-c2ccc(OCC(O)CN3CCCCC3)cc2)cc1 (centres unmarked) | -52.1%
20 | O=C(c1ccco1)N1CCN(C(=O)C2CCN(S(=O)(=O)c3cccs3)CC2)CC1 | -26.1%
21 | Cc1cc(N2CCN(S(=O)(=O)c3ccc(Cl)cc3)CC2)c2ccccc2n1 | -80.8%
22 | COc1ccccc1-n1c(/C=C/c2ccc(O)cc2)nc2ccccc2c1=O | 13%
23 | CNc1ccccc1C(=O)OCC(=O)c1ccc(F)cc1 | 7.17%
24 | Cc1c(O)ccc(NS(=O)(=O)c2ccccc2)c1C | 13%

Row | Structure (SMILES) | hERG current change (%, negative = inhibition) at 1uM
25 | CCn1c(NC(=O)C(C)C)c2ccccc2nc1=O | 2.18%
26 | O=C(NCc1ccc(Cl)cc1)c1noc2c1CCCCC2 | -6.49%
27 | Cc1cccn2c(=O)c3cc(C(=O)NC4CCCCC4)n(C)c3nc12 | 13.8%
28 | COc1ccc(CNC(=S)NC2CCCC2)cc1 | 9.23%
29 | COc1ccc(NC(=O)N2CC(C)OC(C)C2)cc1OC (centres unmarked) | 9.39%
30 | CCOC(=O)C1(CC2CC2)CCN(Cc2ccc(OC)cc2F)CC1 | -73.3%
31 | COc1ccc(CNC(=O)c2cc3c(=O)n4ccccc4nc3n(CC3CCCO3)c2=N)cc1 (centres unmarked) | -80.4%
32 | COc1cc(/C(C)=N/N2CCN(Cc3ccc(C)cc3)CC2)ccc1O | -3.97%
33 | COc1ccc(C(=O)C2CCCN(C3CSCCSC3)C2)c(OC)c1 (centres unmarked) | -4.62%
34 | Cc1ccc(NC(=O)CCn2c(=S)oc3ccccc32)cc1 | 11%
35 | Cc1c(Br)c([N+](=O)[O-])nn1C(C)C(=O)NCc1cccnc1 (centres unmarked) | -7.67%
36 | O=[N+]([O-])c1ccc(C(O)CN2CCN(Cc3ccccc3)CC2)cc1 (centres unmarked) | -73%
37 | Cn1c(CCNC(=O)c2ccccc2F)nnc1SCc1nc2ccccc2c(=O)[nH]1 | 11.4%
38 | COC(=O)C(C)Sc1nc2c(c(=O)[nH]c(=O)n2C)n1CCC(C)C (centres unmarked) | 4.51%
39 | Cc1ccc2c(c1)nnn2C1CCN(CC(=O)c2ccc(Cl)cc2)CC1 | -6.32%
40 | COC(=O)c1cc2sc(Cl)cc2n1CC(=O)Nc1ccc(OC)c(OC)c1OC | -58.5%
41 | CCOc1ccc(C(=O)CCC(=O)Nc2ccccc2C)cc1 | 12.5%
42 | C#CCOCCOCCOCCNc1nc(N2CCN(C(=O)[C@H](Cc3ccc(O)cc3)n3cc([C@@H](N)C(C)CC)nn3)CC2)nc(N2CCN(C(=O)[C@H](CCCCN)n3cc([C@@H](N)CO)nn3)CC2)n1.Cl (some centres unmarked) | 12.4%
43 | O=C(CC1CCCCC1)c1c(O)c2ccccc2oc1=O | -4.69%
44 | CCOC(=O)c1oc2ccccc2c1NC(=O)COc1ccc(F)cc1 | 12.4%
45 | O=C(CCC(=O)N1CCOc2ccccc21)NCCCN1CCN(Cc2ccccc2)CC1 | -41.9%
46 | CCCCCCCC(=O)NNC(=O)c1c(O)c2ccccc2[nH]c1=O | 9.8%
47 | CCCCc1cc(=O)oc2c(C)c(OCC(=O)NCCN3CCOCC3)ccc12 | -77.1%
